Assay type in all cases: functional
Experiment [1] relates to Plasmodium falciparum. Put plainly: GSK_TCMDC: Inhibition of Plasmodium falciparum 3D7 in whole red blood cells, using parasite LDH activity as an index of growth. Test compounds present at 2uM.
Experiment [2] concerns Plasmodium falciparum. Put plainly: GSK_TCMDC: Inhibition of Plasmodium falciparum Dd2 in whole red blood cells, using parasite LDH activity as an index of growth. Test compounds present at 2uM.
In the next experiment the test system is HepG2. The experiment can be described thus: GSK_TCMDC: Percent inhibition of human HepG2 cell line. Test compounds present at 10uM.

The term Inhibition denotes the change of the read-out against control, counted positive when it falls. Read a low Inhibition as a weak effect. With `CN(C)c1ccc(-c2csc(C(=O)NC3CCCCN(CCC(C)(C)C)C3)c2)cc1.O=C(O)C(F)(F)F` (configuration not stated), the Inhibition in the experiment on Plasmodium falciparum [1] came out at 91%; with Plasmodium falciparum [2] it was 68%; in the experiment with HepG2, 10%.

`CC(NC(=O)c1cc(-c2ccccc2)nc2c1cnn2C(C)C)C1CC1` (configuration not stated): the Inhibition worked out at 100% with Plasmodium falciparum [1], 88% in the experiment with Plasmodium falciparum [2] and 35% in the experiment with HepG2.

Consider `CCn1ncc2c(NC3CCOCC3)c(CNC(=O)c3ccnn3C)c(C)nc21`, for which the Inhibition in the experiment with Plasmodium falciparum [1] was 98%; in the experiment on Plasmodium falciparum [2], 98%; in the experiment with HepG2, 0%.

On to `c1ccc(CNc2nc(NCCc3c[nH]cn3)nc(NCc3cccc4ccccc34)n2)cc1`, for which the Inhibition with Plasmodium falciparum [1] is on record as 91%; in the experiment on Plasmodium falciparum [2] it was 1%; with HepG2, 9%.

For the compound `CN1CCC(NCc2ccc(-c3cccc(S(=O)(=O)NCc4ccccc4)c3)cc2)CC1.O=C(O)C(F)(F)F`, the Inhibition is reported as 100% with Plasmodium falciparum [1], 94% with Plasmodium falciparum [2] and 72% in the experiment with HepG2.

As for `Cc1sc(C)c(C(F)(F)F)c1CNCCCNc1cc(=O)c2ccccc2[nH]1.Cl`, the Inhibition with Plasmodium falciparum [1] is recorded as 96%; in the experiment on Plasmodium falciparum [2] it was 43%; in the experiment on HepG2, 0%.

As for `O=[N+]([O-])c1cccc(-n2nc(NCc3ccc(Cl)cc3)nc2-c2ccc(F)c(C(F)(F)F)c2)c1`, the Inhibition with Plasmodium falciparum [1] is listed as 98%; in the experiment with Plasmodium falciparum [2], 93%; with HepG2, 6%.

Turning to `COc1cc(NC(=O)/C=C/c2cc3ccccc3n2C)ccc1OCCN(C(C)C)C(C)C.Cl`, the Inhibition is recorded as 99% in the experiment with Plasmodium falciparum [1], 68% in the experiment on Plasmodium falciparum [2] and 16% in the experiment on HepG2.

For `CN1CCc2ccc(NC(=O)Nc3ccc(Cl)c(Cl)c3)cc2C1`, the Inhibition with Plasmodium falciparum [1] worked out at 80%; in the experiment with Plasmodium falciparum [2], 22%; with HepG2, 0%.

On to `COc1nc2c(CCN3CCC(NCc4ccc5c(c4)NCCO5)CC3)c(Cl)cnc2cc1F.Cl`, for which the Inhibition came to 100% in the experiment on Plasmodium falciparum [1], 98% in the experiment on Plasmodium falciparum [2] and 23% in the experiment on HepG2.

Consider `CN1CCN(c2cc3c(Nc4ccc5c(cnn5Cc5ccccc5)c4)ncnc3cn2)CC1`, for which the Inhibition with Plasmodium falciparum [1] is on record as 88%; in the experiment on Plasmodium falciparum [2] it was 35%; in the experiment with HepG2, 9%.

In the case of `COc1ccc(Cl)c(CC2c3cc(O)c(Cl)cc3CCN2C)c1.Cl` (configuration not stated), the Inhibition with Plasmodium falciparum [1] was 98%; with Plasmodium falciparum [2] it was 72%; in the experiment with HepG2, 9%.

For `CCc1nc2nc(C)cc(Nc3cc(C)cc(C)c3)n2n1`, the Inhibition came to 96% with Plasmodium falciparum [1], 96% in the experiment with Plasmodium falciparum [2] and 21% with HepG2.

Take `Cc1ccn2c(N(Cc3ccccc3)C(=O)c3ccc(Cl)c(Cl)c3)c(-c3ccccc3)nc2c1`: the figures for the Inhibition with Plasmodium falciparum [1], with Plasmodium falciparum [2] and with HepG2 were 95%, 0% and 0%, respectively.

In the case of `O=C(O)C(F)(F)F.O=S(=O)(NCCN1CCCC1)c1ccc(-c2ccc(CNC3Cc4ccccc4C3)cc2)cc1F`, the results for the Inhibition in the experiment with Plasmodium falciparum [1], with Plasmodium falciparum [2] and with HepG2 were 100%, 75% and 33%, respectively.

On to `COc1ccc(-c2cc(C(F)(F)F)n3ncc(C(=O)Nc4cc(C)ccc4O)c3n2)cc1OC`, for which the Inhibition in the experiment on Plasmodium falciparum [1] is recorded as 100%; with Plasmodium falciparum [2] it was 100%; with HepG2, 2%.

In the case of `CNc1ccc(CNCc2ccc(-c3ccc(-c4nc5cc(F)ccc5[nH]4)cc3)cc2)cc1.O=C(O)C(F)(F)F`, the Inhibition in the experiment on Plasmodium falciparum [1] is 100%; with Plasmodium falciparum [2], 95%; with HepG2, 38%.

Turning to `CC(C)CN1CCN(c2nc(C#N)c3c(c2C(=S)NC2CCCCC2)CC(C)(C)OC3)CC1`, the Inhibition was found to be 100% in the experiment on Plasmodium falciparum [1], 99% in the experiment with Plasmodium falciparum [2] and 0% with HepG2.

As to `O=C(c1ccccc1)N1CCC(CN2CCOC(c3ccccc3)(c3ccccc3)C2)CC1`, the figures for the Inhibition in the experiment with Plasmodium falciparum [1], in the experiment on Plasmodium falciparum [2] and with HepG2 were 94%, 95% and 14%, respectively.

Regarding `CN(Cc1cc(C(F)(F)F)cc(C(F)(F)F)c1)C(=O)C(Cc1ccc(F)cc1)C1CCCNC1` (configuration not stated), the Inhibition with Plasmodium falciparum [1] was 96%; in the experiment on Plasmodium falciparum [2] it was 89%; in the experiment with HepG2, 10%.

Regarding `CCOCCCNc1ncc(-c2ccsc2)c(-c2nc(C)cs2)n1`, the Inhibition is reported as 89% in the experiment on Plasmodium falciparum [1], 83% in the experiment with Plasmodium falciparum [2] and 0% with HepG2.

For the compound `CC(C)COc1ccc(Cl)cc1Cc1nc(-c2nc3ccc(CN4CCN(C)CC4)cc3[nH]2)co1.Cl`, the figures for the Inhibition in the experiment on Plasmodium falciparum [1], in the experiment on Plasmodium falciparum [2] and in the experiment with HepG2 were 100%, 57% and 5%, respectively.

For the compound `Cc1cnc(-c2ccc(NC(=O)N3CCc4cc5nccc(N6CCN7CCC[C@H]7C6)c5cc43)c3ccccc23)o1.Cl`, the Inhibition in the experiment on Plasmodium falciparum [1] is recorded as 100%; in the experiment on Plasmodium falciparum [2] it was 45%; in the experiment on HepG2 it was 12%.

For the compound `CCC(C)NC(=O)Cn1c2ncccc2c(=O)n1-c1ccc(C)cc1` (configuration not stated), the values for the Inhibition in the experiment with Plasmodium falciparum [1], with Plasmodium falciparum [2] and with HepG2 were 95%, 63% and 4%, respectively.

Consider `COc1ccc2nccc(N3CCC(CCNCc4ccc5c(n4)NC(=O)CS5)CC3)c2c1.Cl`, for which the Inhibition in the experiment with Plasmodium falciparum [1] stood at 100%; with Plasmodium falciparum [2], 86%; with HepG2, 55%.

`N[C@@H](COc1cccc2c(-c3ccncc3)c(-c3cccc(NC(=O)Nc4ccccc4)c3)nn12)c1ccccc1`: the values for the Inhibition in the experiment on Plasmodium falciparum [1], in the experiment with Plasmodium falciparum [2] and in the experiment with HepG2 were 100%, 71% and 9%, respectively.

On to `COc1cc2nc(Nc3ccc(Oc4ccccc4)cc3)nc(Nc3ccc(Oc4ccccc4)cc3)c2cc1OC`, for which the Inhibition is listed as 95% in the experiment on Plasmodium falciparum [1], 45% in the experiment on Plasmodium falciparum [2] and 5% in the experiment with HepG2.

`C=CCOc1ccc(C2C(C(=O)OC)=C(C)NC3=C2C(=O)c2ccccc23)cc1OC` (configuration not stated): the Inhibition came to 82% in the experiment with Plasmodium falciparum [1], 65% with Plasmodium falciparum [2] and 0% in the experiment on HepG2.

Consider `COc1ccc2nccc([C@@H](O)CN3CCC(NCc4cc5cc(Cl)ccc5[nH]4)CC3)c2c1.O=C(O)C(=O)O`, for which the values for the Inhibition in the experiment on Plasmodium falciparum [1], in the experiment with Plasmodium falciparum [2] and in the experiment with HepG2 were 99%, 64% and 27%, respectively.

As to `C[C@@H]1CN(C(c2cccc(O)c2)c2cccc(C(=O)N(C)c3cccc(F)c3)c2)[C@@H](C)CN1C(c1cccc(O)c1)c1cccc(C(=O)N(C)c2cccc(F)c2)c1.Cl` (some centres not stated), the Inhibition in the experiment with Plasmodium falciparum [1] is on record as 91%; in the experiment with Plasmodium falciparum [2] it was 85%; in the experiment with HepG2, 0%.

Consider `Cc1ccc(Cn2c(N3CCC(C(=O)NCc4cccs4)CC3)nc3ccccc32)cc1`, for which the values for the Inhibition with Plasmodium falciparum [1], in the experiment on Plasmodium falciparum [2] and with HepG2 were 99%, 71% and 0%, respectively.

Turning to `CCOC(=O)c1ccc(NC(=O)N(Cc2ccc(-c3cccc(CN4CCNCC4)c3)cc2)C2CCN(Cc3ccccc3)CC2)cc1.O=C(O)C(F)(F)F`, the Inhibition with Plasmodium falciparum [1] is given as 100%; with Plasmodium falciparum [2], 55%; in the experiment on HepG2 it was 19%.

On to `CC(C)C[C@H](NC(=O)c1cc2cc(OCCN3CCNCC3)ccc2o1)C(=O)NC1CC[C@@H](C)N(C(=O)Nc2ccc(Cl)cc2)CC1=O.O=C(O)C(F)(F)F` (some centres not stated), for which the values for the Inhibition with Plasmodium falciparum [1], in the experiment with Plasmodium falciparum [2] and in the experiment on HepG2 were 90%, 92% and 0%, respectively.

For the compound `Cc1cccc(Cl)c1S(=O)(=O)N1CCCCC(c2ccc(C(F)(F)F)cc2)=N1`, the Inhibition in the experiment on Plasmodium falciparum [1] was 100%; in the experiment on Plasmodium falciparum [2], 100%; with HepG2, 5%.

On to `OC[C@H](Nc1nc(C(Oc2ccccc2)c2ccccc2)nc2[nH]ncc12)c1ccccc1` (some centres not stated), for which the Inhibition in the experiment on Plasmodium falciparum [1] is recorded as 98%; in the experiment on Plasmodium falciparum [2], 45%; in the experiment on HepG2, 0%.

As for `CCOC(=O)c1ccc(NC(=O)Nc2cccc(-c3ccc(-c4nc5cccc(C)c5[nH]4)s3)c2)cc1`, the Inhibition in the experiment on Plasmodium falciparum [1] was found to be 100%; in the experiment with Plasmodium falciparum [2], 99%; with HepG2, 44%.

With `CC(Cc1ccc(CN2CCN(Cc3ccccc3)CC2)cc1)NCC(O)c1cccc(C(F)(F)F)c1.Cl` (configuration not stated), the figures for the Inhibition in the experiment with Plasmodium falciparum [1], with Plasmodium falciparum [2] and in the experiment with HepG2 were 97%, 98% and 51%, respectively.

On to `Cc1cccc2nc(-c3ccc(-c4ccc(CNCc5ccc(CN)cc5)cc4)cc3)[nH]c12.O=C(O)C(F)(F)F`, for which the Inhibition with Plasmodium falciparum [1] is recorded as 100%; in the experiment on Plasmodium falciparum [2], 46%; in the experiment with HepG2 it was 14%.

Consider `Cc1ccn2c(C(=O)N3CCN(c4cccc5c4nc(-c4ccoc4)n5Cc4ccccn4)CC3)c(C)nc2c1`, for which the Inhibition in the experiment on Plasmodium falciparum [1] is on record as 98%; in the experiment with Plasmodium falciparum [2], 99%; in the experiment on HepG2, 2%.

On to `Cc1[nH]c(C)c(-c2ccc(OCc3cc(C(F)(F)F)cc(C(F)(F)F)c3)nc2)c(=O)c1Br`, for which the Inhibition amounted to 98% in the experiment with Plasmodium falciparum [1], 96% in the experiment on Plasmodium falciparum [2] and 28% in the experiment on HepG2.

Turning to `CCCCCCN1CCCN(Cc2ccc(C(=O)Nc3ccc(C)c(F)c3)cc2)CC1.O=C(O)C(F)(F)F`, the results for the Inhibition in the experiment with Plasmodium falciparum [1], in the experiment on Plasmodium falciparum [2] and in the experiment with HepG2 were 92%, 58% and 47%, respectively.

Take `Cn1c(N)c(C(=O)CSc2nnc(-c3cccs3)n2Cc2ccccc2)c(=O)n(C)c1=O`: the Inhibition in the experiment on Plasmodium falciparum [1] worked out at 85%; in the experiment on Plasmodium falciparum [2], 68%; in the experiment with HepG2, 0%.

For the compound `Cl.c1ccc(-c2cc(NCCCCNc3cc(-c4ccccc4)nc4ccccc34)c3ccccc3n2)cc1`, the Inhibition with Plasmodium falciparum [1] stood at 100%; in the experiment on Plasmodium falciparum [2] it was 97%; in the experiment on HepG2 it was 70%.

In the case of `CCCNCc1ccc(-c2ccc(CN(CCOC)C(=O)CCc3ccc(OC)cc3)cc2)nc1.O=C(O)C(F)(F)F`, the Inhibition was 98% with Plasmodium falciparum [1], 29% in the experiment on Plasmodium falciparum [2] and 11% in the experiment with HepG2.

Turning to `CC(C)N1CCN(c2ccc(OCCCCN3CCN(c4cccc(Cl)c4Cl)CC3)c(C(F)(F)F)c2)CC1.Cl`, the Inhibition with Plasmodium falciparum [1] came to 100%; in the experiment with Plasmodium falciparum [2], 28%; in the experiment with HepG2, 64%.

With `COc1ccccc1C1CC(c2ccccc2)=NN1C(=O)c1ccccc1` (configuration not stated), the Inhibition in the experiment on Plasmodium falciparum [1] is listed as 100%; in the experiment on Plasmodium falciparum [2] it was 93%; with HepG2 it was 13%.

As to `CN(C)CCCc1cc(NC(=O)Nc2cccc(Cl)c2Cl)ccc1I.Cl`, the Inhibition in the experiment on Plasmodium falciparum [1] stood at 100%; with Plasmodium falciparum [2], 45%; in the experiment on HepG2, 12%.

Turning to `COc1ccc2nccc([C@@H](O)CN3CCC(NC(=O)CCC(=O)c4cc(C(C)(C)C)ccc4OC)CC3)c2c1`, the Inhibition in the experiment on Plasmodium falciparum [1] is recorded as 94%; with Plasmodium falciparum [2], 51%; with HepG2 it was 26%.

On to `N=C(N)NC(=O)Nc1cc(F)c(Cl)c(Br)c1`, for which the Inhibition in the experiment with Plasmodium falciparum [1] was 100%; in the experiment on Plasmodium falciparum [2], 50%; with HepG2 it was 0%.

(Values after ChEMBL document CHEMBL1157539, “Thousands of chemical starting points for antimalarial lead identification” (Nature, 2010).)
